Results as given in PubChem BioAssay AID588592 (Sanford-Burnham Center for Chemical Genomics, 2011).
Some of the results follow. Values without a mark were called inactive. The rule behind the calls is not given here.

Assay: fluorescence interference of Apaf-1 activator hits, dose response, artefact control for Apaf-1 activator project (AID 588592)
Conditions: fluorescence interference counterscreen, Apaf-1 activator assay
Molecule `CCN(CC)CCOc1ccc2c(c1)C(=NNC(=O)c1ccccn1)c1cc(OCCN(CC)CC)ccc1-2` has an EC50 greater than 100 µM.
For `C=CC1=C(C(=O)O)N2C(=O)[C@@H](NC(=O)/C(=N/OCC(=O)O)c3csc(N)n3)[C@H]2SC1`, the EC50 was greater than 100 µM.
Work on `C=C(C)C(=O)Nc1cccc(C2=NOC3(C2)C[C@H](C(N)=O)N(C(=O)C(c2ccccc2)c2ccccc2)C3)c1` (some centres undefined) yielded an EC50 greater than 100 µM.
In the case of `C=CC1=C(C(=O)O)N2C(=O)[C@@H](NC(=O)/C(=N\OCC(=O)O)c3csc(N)n3)[C@H]2SC1`, the EC50 is reported as greater than 100 µM.
